# Results taken from PubChem BioAssay (NCATS).
# “And” between values parts separate entries of the source, which are not always exact repeats. Identical values can stand only once. Results filed as inconclusive are left out. The source made the active and inactive calls. Unless noted, calls follow the shape of the dose curve; as a rule, active = well fitted curve in the direction sought with a large enough effect; inconclusive = small, poorly fitted or top-dose-only effect, or another doubt; inactive = no such curve, though single readings can be large; an effect the other way counts as inactive or inconclusive. Peptide text beside a SMILES is read from it.
# What was measured:
# [1] = molecular target: T1, Hexokinase-4 (Homo sapiens) + Glucokinase regulatory protein (Homo sapiens) (UniProt P35557+Q14397); assay: qHTS assay for inhibitors of recombinant human GCK-GKRP interaction: Diaphorase-coupled assay (AID 743205)
# T1 sequence (P35557 whole entry, looked up): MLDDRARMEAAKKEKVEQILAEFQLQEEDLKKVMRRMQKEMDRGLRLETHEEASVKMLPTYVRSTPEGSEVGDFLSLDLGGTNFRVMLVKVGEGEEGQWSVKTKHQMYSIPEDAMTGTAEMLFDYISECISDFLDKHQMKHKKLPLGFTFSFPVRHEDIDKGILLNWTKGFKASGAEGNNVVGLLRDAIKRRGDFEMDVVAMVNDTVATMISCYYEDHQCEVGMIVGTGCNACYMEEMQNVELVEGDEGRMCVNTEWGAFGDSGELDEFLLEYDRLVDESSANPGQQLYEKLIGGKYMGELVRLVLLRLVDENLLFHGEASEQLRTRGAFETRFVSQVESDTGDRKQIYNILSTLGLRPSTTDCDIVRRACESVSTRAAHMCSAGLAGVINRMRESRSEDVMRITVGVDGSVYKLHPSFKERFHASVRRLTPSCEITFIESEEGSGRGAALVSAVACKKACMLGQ
# T1 sequence (Q14397 whole entry, looked up): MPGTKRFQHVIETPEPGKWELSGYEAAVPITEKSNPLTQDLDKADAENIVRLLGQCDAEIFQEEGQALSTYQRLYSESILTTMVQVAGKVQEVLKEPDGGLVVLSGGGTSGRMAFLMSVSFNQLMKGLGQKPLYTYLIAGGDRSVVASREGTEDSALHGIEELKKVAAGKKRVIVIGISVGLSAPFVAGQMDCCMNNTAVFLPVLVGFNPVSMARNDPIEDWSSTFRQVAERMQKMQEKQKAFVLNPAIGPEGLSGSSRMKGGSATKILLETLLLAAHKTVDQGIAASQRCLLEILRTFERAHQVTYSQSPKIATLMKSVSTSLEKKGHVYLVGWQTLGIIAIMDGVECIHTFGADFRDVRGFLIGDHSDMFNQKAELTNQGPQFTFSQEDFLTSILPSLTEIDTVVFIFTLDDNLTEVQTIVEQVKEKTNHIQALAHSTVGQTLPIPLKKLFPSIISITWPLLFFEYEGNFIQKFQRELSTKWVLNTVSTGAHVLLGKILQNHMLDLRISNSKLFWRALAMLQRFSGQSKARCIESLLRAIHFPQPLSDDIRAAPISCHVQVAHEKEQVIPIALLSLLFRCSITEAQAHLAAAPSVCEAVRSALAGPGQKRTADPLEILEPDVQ
# In short: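 Signal derives from resorufin generated by diaphorase, linked to GCK turnover of glucose (5 mM) and ATP (0.4 mM). Enzyme complex was added after a 20-minute compound preincubation and monitored for 30 minutes.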
# [2] = molecular target: T1, Hexokinase-4 (Homo sapiens) + Glucokinase regulatory protein (Homo sapiens); assay: qHTS assay for inhibitors of recombinant human GCK-GKRP interaction: ADP-Glo assay (AID 743206);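 also: plate controls were DMSO plus enzyme for no effect and no enzyme for full effect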
# In short: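 Pin-transferred compounds meet a 15 nM GST-GCK/15 nM FLAG-GKRP/2 uM S6P mix (dispense concentrations). ATP is then added to 0.4 mM final with 5 mM glucose, and the reaction runs 60 min at room temperature. ADP is quantified luminescently.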
# [3] = molecular target: T1, Hexokinase-4 (Homo sapiens) + Glucokinase regulatory protein (Homo sapiens); assay: qHTS assay for inhibitors of recombinant human GCK-GKRP interaction: HTRF assay (AID 743207);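 also: 0% = DMSO with GCK present and -100% = DMSO wells lacking GCK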
# In short: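 Titration screening format: recombinant GST-GCK and FLAG-GKRP at 5 nM, S6P at 2 uM, labelled anti-tag antibodies, 60 min at RT, dual-wavelength HTRF readout.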
# [4] = qHTS Assay for Identifying Gametocytocidal Compounds (AID 743244); also: potency is read from the fitted curve at half-maximal effect;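 as to max response: % is scaled to controls: 0 for no effect and ±100 for the full control effect; actives lower the fluorescent signal which means gametocytes are killed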; settings: P. falciparum 3D7 stage III-V gametocytes, alamarBlue, 72 h; max response: stronger effect = lower value
# In short: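 A resazurin-based viability read-out was applied to mature P. falciparum gametocytes: 72 h compound treatment, then 24 h dye incubation, with falling fluorescence signalling gametocytocidal effect.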
# [5] = qHTS profiling of the MIPE4 collection as inhibitors of Plasmodium falciparum (3D7) proliferation (AID 743344; call rule not given here;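 also: scaled between DMSO vehicle wells and 0.29 µM artemisinin as full inhibition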); settings: P. falciparum 3D7 in erythrocytes, SYBR Green DNA fluorescence, 72 h; at 28.5 µM (top of the series) unless noted
# In short: (§1)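 Parasite DNA was quantified by SYBR Green I fluorescence (ex 485, em 535 nm) after overnight lysis in saponin/Triton buffer at room temperature. Cultures at 0.3% parasitemia and 2.5% hematocrit were first exposed to compound for 72 h at 37 C; signals were normalised to artemisinin (0.29 uM) and vehicle wells.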
# [6] = qHTS profiling of the MIPE4 collection as inhibitors of Plasmodium falciparum (DD2) proliferation (AID 743345; call rule not given here); settings: P. falciparum Dd2 in erythrocytes, SYBR Green DNA, 72 h; at 28.5 µM (top of the series) unless noted
# In short: as §1
# [7] = qHTS profiling of the MIPE4 collection as inhibitors of Plasmodium falciparum (DD2) proliferation (Rep 2) (AID 743346; call rule not given here); settings: P. falciparum Dd2 in erythrocytes, SYBR Green DNA, 72 h; at 28.5 µM (top of the series) unless noted
# In short: as §1
# [8] = qHTS profiling for inhibitors of Plasmodium falciparum (HB3) proliferation (AID 743324); settings: Plasmodium falciparum HB3 blood-stage proliferation; at 28.7 µM (top of the series) unless noted;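 also: 100% = DMSO vehicle wells and 0% = artemisinin-treated control wells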
# In short: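 SYBR Green fluorescence (485 ex/535 em) of lysed cultures, incubated overnight at room temperature in the dark, quantifies parasite DNA. Infected erythrocytes at 0.3% parasitemia and 2.5% hematocrit were exposed 72 h; values normalized to DMSO and 0.29 uM artemisinin controls.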
# [9] = qHTS assay for cell viability of the p53RE-bla HCT-116 cell line (AID 743292); also: nearly all actives have a fitted effect of over 55% in size; also: potency is read from the fitted curve at half-maximal effect
# In short: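 ATP-based luminescence, 16 h compound exposure at 37 C, p53RE-bla HCT-116 cells at 4,000/well.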
# [10] = qHTS assay for cell viability of HEK293 cells (AID 743288); settings: ATP luminescence (CellTiter-Glo), 18 h; max response: stronger effect = lower value; also: nearly all actives have a fitted effect of over 50% in size; also: potency is read from the fitted curve at half-maximal effect; as to max response: % is scaled to controls: 0 for no effect and ±100 for the full control effect
# In short: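 HEK293, 18 h, 37 C, ATP luminescence. Cells at 2,000/well were allowed at least 5 h to settle before dosing; CellTiter-Glo developed 30 min at RT.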
Compound,outcome [1],outcome [2],outcome [3],max response [4],"parasite growth, % of DMSO control [5]","parasite growth remaining, % of DMSO control (lower = more inhibition) [6]","parasite growth, % of control (lower = inhibition) [7]","remaining proliferation (% of control), lower = more inhibition [8]",Potency [9],max response [10],Potency [4],Potency [10]
OC(CN1CCN(c2cccc(Cl)c2)CC1)C(c1ccccc1)c1ccccc1 (stereo not drawn),inactive,inactive,inactive,26.8% (inactive),42.2%,90.9%,66%,,,,,
O=c1c(O)c(-c2cc(O)c(O)c(O)c2)oc2cc(O)cc(O)c12,inactive,inactive,inactive,4.63% (inactive),93.5%,85.3%,111%,,,,,
Cc1cccc(C#Cc2ccccc2)n1,inactive,inactive,inactive,7.87% (inactive),23.9%,98.6%,36.6%,75.6%,,,,
COc1cc2c(cc1OC)C1CC(=O)C(CC(C)C)CN1CC2 (stereo not drawn),inactive,inactive,inactive,30.1% (inactive),82.2%,7.77%,77.8%,,,,,
CC(=O)N1CCN(c2ccc(OC[C@H]3CO[C@](Cn4ccnc4)(c4ccc(Cl)cc4Cl)O3)cc2)CC1,inactive,inactive,inactive,,10.3%,,,,inactive,,,
CC(=O)O[C@H]1C(=O)[C@@]2(C)C([C@H](OC(=O)c3ccccc3)[C@]3(O)C[C@H](OC(=O)[C@H](O)[C@@H](NC(=O)c4ccccc4)c4ccccc4)C(C)=C1C3(C)C)[C@]1(OC(C)=O)CO[C@@H]1C[C@@H]2O (stereo partly drawn),inactive,inactive,inactive,,5.85%,14.4%,11.8%,,,,,
O=C1c2ccccc2-c2n[nH]c3cccc1c23,inactive,inactive,inactive,-3.57% (inactive) and 13.7% (inactive),62.9%,93%,87%,,,,,
O=Nc1c(-c2c(O)[nH]c3cc(Br)ccc23)[nH]c2ccccc12,inactive,inactive,inactive,,2.9%,6.11%,3.69%,,,,,
CNC[C@H](O)c1ccc(O)c(O)c1,inactive,inactive,inactive,-9.4% (inactive) and 18.5% (inactive),61.3% [at 57.5 µM],70.6% [at 57.5 µM],51.2% [at 57.5 µM],,inactive,-7.6% (inactive),,
Oc1ccc(-c2nc(-c3ccc(F)cc3)c(-c3ccncc3)[nH]2)cc1,inactive,inactive,inactive,19.1% (inactive),37%,79.6%,35.5%,,,,,
NC(=NCc1ccccc1)NC(=O)c1nc(Cl)c(N)nc1N,inactive,inactive,inactive,,103%,98.4%,83.5%,,,,23.5 µM (active),
Oc1ccc2ccccc2c1SSc1c(O)ccc2ccccc12,inactive,inactive,inactive,,6.56%,53.4%,30.4%,,,,3.55 µM (active),
Nc1nc(OCc2ccccc2)c2[nH]cnc2n1,inactive,inactive,inactive,13.4% (inactive),,,,,,,,
CCOC(=O)C(C)Oc1cccc2c(=O)n(CC(=O)Nc3ccc4c(c3)OCCO4)ccc12 (stereo not drawn),inactive,inactive,inactive,9.26% (inactive),72.1%,92.5%,81.6%,104%,,,,
CC(C)c1ccc2c(c1)c(SC(C)(C)C)c(CC(C)(C)C(=O)O)n2Cc1ccc(Cl)cc1,inactive,inactive,inactive,14.3% (inactive) and 21.6% (inactive),21.7%,42.3%,22%,22.8%,,,,
O=c1cc(N2CCOCC2)oc2c(-c3ccccc3)cccc12,inactive,inactive,inactive,3.56% (inactive),51.9%,96%,78.4%,,,,,
Nc1ccn([C@@H]2O[C@H](CO)[C@@H](O)C2O)c(=O)n1 (stereo partly drawn),inactive,inactive,inactive,0.0114% (inactive) and -8.34% (inactive),89.3%,137%,71%,,,,,
COc1ccccc1N1CCN(CCN(C(=O)C2CCCCC2)c2ccccn2)CC1,inactive,inactive,inactive,6.13% (inactive),57.8%,78.2%,40.7%,,,,,
O=c1ccc2ccc(O)c(O)c2o1,inactive,inactive,inactive,,169%,34.2%,19.7%,,,,,
O=C1c2c(O)cc(O)cc2OC(c2ccc(O)c(O)c2)C1O (stereo not drawn),inactive,inactive,inactive,-8.7% (inactive),75.5%,93.8%,64.4%,,,,,
O=C(c1ccccc1)c1ccc2n1CCC2C(=O)O (stereo not drawn),inactive,inactive,inactive,44.1% (inactive) and 46.1% (inactive),67.8%,107%,121%,,,,,
C[C@@H](N)C1CCC(C(=O)Nc2ccncc2)CC1 (stereo partly drawn),inactive,inactive,inactive,-0.932% (inactive) and 18% (inactive),85.6%,91.5%,78.9%,94.3%,,,,
C[C@H](Cc1ccc(O)c(O)c1)[C@@H](C)Cc1ccc(O)c(O)c1,inactive,inactive,inactive,4.03% (inactive),15.1%,17.2%,16.4%,,,,,
CN(C)CCCC1(c2ccc(F)cc2)OCc2cc(C#N)ccc21 (stereo not drawn),inactive,inactive,inactive,7.27% (inactive),95.4%,63.7%,45.5%,,,,,
Cc1nc2n(c(=O)c1CCN1CCC(c3noc4cc(F)ccc34)CC1)CCCC2,,,,9.32% (inactive),,,,,,,,
Cc1c(OCC(F)(F)F)ccnc1CS(=O)c1nc2ccccc2[nH]1 (stereo not drawn),inactive,inactive,inactive,,,,,,,,,

Compound,outcome [1],outcome [2],outcome [3],max response [4],"parasite growth, % of DMSO control [5]","parasite growth remaining, % of DMSO control (lower = more inhibition) [6]","parasite growth, % of control (lower = inhibition) [7]","remaining proliferation (% of control), lower = more inhibition [8]",Potency [9],max response [10],Potency [4],Potency [10]
Cc1cc(O)c2c(c1)C(=O)c1cc(O)cc(O)c1C2=O,inactive,inactive,inactive,14.5% (inactive),,,,,31.6 µM (active),,,44.7 µM (active)
O=c1c(O)c(-c2ccc(O)cc2O)oc2cc(O)cc(O)c12,inactive,inactive,,11.7% (inactive),80.8%,71%,111%,,inactive,-9.35% (inactive),,
COc1cc2nc(N3CCN(C(=O)C4CCCO4)CC3)nc(N)c2cc1OC (stereo not drawn),inactive,inactive,inactive,-8.17% (inactive) and 12.4% (inactive),30.8%,76.4%,46.2%,,,,,
O=C(O)c1cccnc1Nc1cccc(C(F)(F)F)c1,inactive,inactive,inactive,-9.57% (inactive) and 27.4% (inactive),83.9%,87.2%,77.4%,,,,,
Nc1nc(N)c(N=O)c(OCC2CCCCC2)n1,inactive,inactive,inactive,15% (inactive),28%,79.9%,32.9%,,,,,
NNc1nncc2ccccc12,inactive,inactive,inactive,-0.582% (inactive) and 32.1% (inactive),85.6%,92.8%,116%,,,,,
CC1(C)C(=O)N(CCN2CCC(C(=O)c3ccc(F)cc3)CC2)c2ccccc21,inactive,inactive,inactive,6.71% (inactive),49%,15.4%,26.2%,,,,,
NCCCCNCCCN,inactive,inactive,inactive,11.2% (inactive),161%,95.4%,90.4%,,,,,
O=C1NC(=O)C(c2ccccc2[N+](=O)[O-])=C1Nc1ccc(O)c(Cl)c1,inactive,inactive,inactive,,68.6%,87.1%,106%,,,,,
COc1ccc2cc([C@H](C)C(=O)O)ccc2c1,inactive,inactive,inactive,18.3% (inactive) and 6.4% (inactive),106%,100%,91%,,,,,
CC1(C)NC(=O)N(c2ccc([N+](=O)[O-])c(C(F)(F)F)c2)C1=O,inactive,inactive,inactive,12.7% (inactive) and -11.2% (inactive),83.6%,106%,86.1%,,inactive,-18.9% (inactive),,
O=C(CCc1ccc(O)cc1)c1c(O)cc(O)cc1O,inactive,inactive,inactive,19.3% (inactive),10.4%,96.7%,7.72%,,,,,
c1ccc2[nH]c(-c3cscn3)nc2c1,,,,16.1% (inactive),11.2%,87.1%,33.5%,,inactive,-17.6% (inactive) and -12.7% (inactive),,
Cc1cccc(-c2[nH]ncc2-c2ccc3ncccc3n2)n1,,,,-4.01% (inactive),74.7%,94.4%,81.1%,89.3% [at 57.5 µM],,,,
CN1C(C(=O)Nc2ccccn2)=C(O)c2sccc2S1(=O)=O,,,,15.1% (inactive),,,,,,,,
COc1c2occc2cc2ccc(=O)oc12,,,,12.3% (inactive),,,,,inactive,1.56% (inactive) and -7.55% (inactive),,
COc1cc(Nc2c(C#N)cnc3cc(OCCCN4CCN(C)CC4)c(OC)cc23)c(Cl)cc1Cl,,,,,6.35%,10.9%,14.7%,1.13%,,,3.55 µM (active),
Cc1ncc([N+](=O)[O-])n1CC(C)O (stereo not drawn),,,,9.98% (inactive),94.7%,95.7%,94.8%,,,,,
CCN(CCO)CCCC(C)Nc1ccnc2cc(Cl)ccc12 (stereo not drawn),,,,-15.7% (inactive),20.1%,16.9%,15.4%,1.3% and -0.152%,,,,
COC(=O)[C@H](Cc1ccccc1)NC(=O)[C@@H](N)CC(=O)O (H-Asp-Phe-OMe),,,,15.3% (inactive) and 2.54% (inactive),88.6%,22.1%,118%,,inactive,-2.43% (inactive) and -2.64% (inactive),,
CC(C)[C@H](N)C(=O)OCCOCn1cnc2c(=O)[nH]c(N)nc21,,,,18.3% (inactive),102%,,,,,,,
CCc1nc(N)nc(N)c1-c1ccc(Cl)cc1,,,,14.3% (inactive),30.2%,83.6%,85.4%,3.84%,28.2 µM (active),,,10 µM (active) and 12.6 µM (active)
Cc1ccc(Nc2nccc(N(C)c3ccc4c(C)n(C)nc4c3)n2)cc1S(N)(=O)=O,,,,45.8% (inactive),,,,,,,,
COc1cc(OC)c(C(=O)CCCN2CCCC2)c(OC)c1,,,,4.14% (inactive),90.8%,120%,38.2%,,inactive,-5.06% (inactive),,
CCCc1cc(=O)[nH]c(=S)[nH]1,,,,1.36% (inactive),95.4%,93.3%,78.2%,,inactive,-1.41% (inactive) and 0.952% (inactive),,
Cc1cc2c(s1)Nc1ccccc1N=C2N1CCN(C)CC1,,,,2.02% (inactive),,,,,,,,
